This note sets out measurements from PubChem BioAssay (NCATS).

Records with an inconclusive call do not appear. Where a call stands in place of a potency, no number is given. Calls of active or inactive are those of the source. Calls come from the whole dose curve; as a rule, active = well fitted cell-killing curve with a large enough effect; inconclusive = small, poorly fitted or top-dose-only effect, or effect the other way, or another doubt; inactive = no such curve, though single readings can be large or run the other way.
Potency is the fitted concentration of half-maximal effect.

The nature of the experiment: Identifying Small Molecule Inhibitors of Pancreatic Cancer Stem Cells (Panc1, Adherent) (AID 1259362). The conditions noted are these: Potency: viability; series mostly up to 46.1 µM. The text has this: Progenitor-like cancer cells, often referred to as cancer stem cells (CSC), are believed to be the drivers of therapeutic resistance and rapid recurrence. CSCs are postulated to reside in specific niches characterized by low oxygen tension, limited nutrient supply, and high redox load. Selectively targeting CSC, alone or in combination with cytotoxic agents, as a means to produce durable remissions is an appealing concept. Modeling these cells in in vitro setting is an important step in finding new therapies and/or targets. Multiple reports highlight that forcing cells in culture into 3-dimensionaly architectures (spheroids) re-establishes key progenitor-like transcriptional signatures. Pancreatic cancer is among the diseases with the most dismal outlook which is driven, largely, by recurance following front-line therapies. […] In hopes of deriving new insight into the targeting of these pancreatic CSCs we examined three established pancreatic cancer cell lines in cytotoxicity assays versus a collection of approved and investigational drugs. Importantly, we screened these lines as traditional monolayer (2D) and spheroid (3D) formats to gain an appreciation of agents with differential activity.
Multicellular tumor spheroids from Panc1, MiaPaCa-2, and the primary low-passage tissue culture line SB.06 were seeded in stem cell media (SCM) in nonadherent 6-well plates coated with hydrogel (Corning Life Sciences, Chelmsford, Mass) and pancreatic spheres generated for 14 days before screening. Cells were seeded into 1536-well solid-bottom white tissue culture treated Greiner Bio One Plates (789173-F) using a MultiDrop Combi (Thermofisher Scientific) dispenser and a small sterile cassette. One column was media alone to be used as a :"no cells" control. The plates were then covered with sterilized stainless steel gasketed lids from Kalypsys. After allowing cells to attach for 4 hours, 23 nL of test compound or control (negative control DMSO and positive control 9.2 uM Bortezomib-final) were added from a 1536-well polypropylene compound source plate to each well using a 1536 head pin tool from Kalypsys. Cells were then incubated for 48 hours at 37C, 95% relative humidity and 5% CO2. After 48 hours, plates were removed from the incubator and 3 uL of CellTiter-Glo (Promega) was added using an Aurora Flying Reagent Dispenser Bioraptor. Plates were incubated at room temperature for 10 minutes prior to reading the luminescence on the Viewlux (PerkinElmer). The relative luciferase units are used to calculate the percent activity using the activity of DMSO in the cells and no cells columns for normalization of no inhibition and full inhibition respectively.
Take `N#Cc1ccc(NC(=O)Nc2ccccc2Br)c2n[nH]nc12`: the Potency result was “inactive”.
For the compound `O=c1cc(N2CCOCC2)oc2c(-c3cccc4c3sc3ccccc34)cccc12`, the Potency was 23.5 µM (active).
The value for `O=C1C(Cl)=C(NCCN2CCOCC2)C(=O)c2ncccc21` was 1.66 µM (active); that for `CC(C)(C(=O)NCC(F)(F)C(F)(F)F)C(=O)N[C@@H]1C(=O)Nc2ccccc2-c2ccccc21` was “inactive”.
Consider `CC(C)[C@H](CO)Nc1nc(Nc2ccc(C(=O)O)c(Cl)c2)c2ncn(C(C)C)c2n1`, for which the Potency result was “inactive”.
The value for `O=C(Nc1cc(Cl)cc2c1[nH]c1cnccc12)c1cccnc1` was “inactive”.
Under `O=C(Nc1ccccc1-c1cn2c(CN3CCNCC3)csc2n1)c1cnc2ccccc2n1` stands “inactive”.
Under `CC(C)(C)C(=O)Oc1ccc2c(c1)nc(NC(=O)c1cccc([N+](=O)[O-])c1)n2CCCO` stands “inactive”; under `OC[C@H]1O[C@@H](n2cnc3c2NC=NC[C@@H]3O)C[C@H]1O`, “inactive”; under `NC(CO)(CO)CCc1ccc(Sc2cccc(OCc3ccccc3)c2)cc1Cl`, “inactive”.
In the case of `O=c1cc(CN2CCOCC2)occ1OCCCCCSc1ccnc2cc(C(F)(F)F)ccc12`, the Potency result was “inactive”.
Under `c1ccc2c(-c3cnn4cc(-c5ccc(N6CCNCC6)cc5)cnc34)ccnc2c1` stands 20.9 µM (active); under `O=C(O)CCC1CCC(c2cc(F)ccc2F)(S(=O)(=O)c2ccc(Cl)cc2)CC1` (stereo not given), “inactive”; under `CC1=C(/C=C/C(C)=C/C=C/C(C)=C/C(=O)Nc2ccc(O)cc2)C(C)(C)CCC1`, 23.5 µM (active).
For the compound `COc1cc2ncnc(-n3nc(-c4ccccn4)nc3N)c2cc1OC`, the Potency is 18.7 µM (active).
